Screening results (PubChem BioAssay)
TNAP act DEA: human TNAP enzyme activators, primary screen, biochemical, luminescent, intermediate phosphate acceptor level; Alkaline phosphatase, tissue-nonspecific isozyme (Homo sapiens), P05186; purified TNAP, CDP-star luminescence, 100 mM DEA, 30 min; hits give high values; scale: 0 levamisole-inhibited, 1 vehicle-only enzyme; activation factor at 20 µM; 64,000 tested, under 10 active;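 active = activation factor of at least 2 at 20 µM, relative to controls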
FXIa inh mix: FXIa protease inhibitors in compound pools, primary screen, biochemical, 10-compound mixtures; 0.19% of 62,000 active; Coagulation factor XI (Homo sapiens), P03951; inhibition, % at 5 µM; purified FXIa, fluorogenic substrate, pooled mixtures;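 note: each value is inhibition by a whole ten-compound pool holding the compound; 0% = enzyme with no mixture and 100% = wells lacking enzyme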
D1 allo mod: D1 CRE-luciferase signal change, two-sided – cell-based, HEK293 D1, dopamine EC30, D1 allosteric modulator project, primary screen; D(1A) dopamine receptor (Homo sapiens), P21728; dopamine EC30 potentiation; actives deviate in either direction; B-score at 10 µM; 5.9% of 58,000 active;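 active = luminescence count or its row- and column-corrected plate score outside the 99.7% band of the plate's sample wells, on either side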
Target sequence (P21728 whole entry, looked up): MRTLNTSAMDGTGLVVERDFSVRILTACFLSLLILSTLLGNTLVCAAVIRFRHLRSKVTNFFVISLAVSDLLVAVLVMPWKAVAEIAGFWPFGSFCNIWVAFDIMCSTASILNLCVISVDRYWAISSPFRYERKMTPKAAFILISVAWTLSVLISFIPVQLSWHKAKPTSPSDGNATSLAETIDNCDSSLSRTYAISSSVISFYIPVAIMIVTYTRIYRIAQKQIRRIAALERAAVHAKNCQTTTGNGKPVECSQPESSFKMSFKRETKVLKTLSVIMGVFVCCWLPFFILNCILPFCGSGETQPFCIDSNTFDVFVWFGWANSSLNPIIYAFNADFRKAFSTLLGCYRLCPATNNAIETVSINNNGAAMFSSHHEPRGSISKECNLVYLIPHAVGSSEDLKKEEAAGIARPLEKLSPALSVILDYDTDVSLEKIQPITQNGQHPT
Calb biofilm kill: clotrimazole potentiators killing Candida biofilms, primary screen, with clotrimazole, Alamar Blue. C. albicans biofilm + clotrimazole. inhibition, % at 6 µM. 0.14% of 85,000 active. AID 834, 2007;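 active = inhibition above 20%; inactive = inhibition below 20%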;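 note: preformed 24 hr biofilms exposed to compound for 48 hr; 0% = biofilm without compound and 100% = blank killed by clotrimazole plus chlorhexidine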
HePTP inhibitor: inhibitors of human HePTP phosphatase, primary screen, biochemical, absorbance, leukemia target; Tyrosine-protein phosphatase non-receptor type 7 (Homo sapiens), P35236; recombinant HePTP phosphatase activity, OD absorbance; inhibition, % at 20 µM; 0.64% of 110,000 active; in the data active = inhibition above about 50%;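 note: plate controls were vehicle for no effect and reference inhibitor for full effect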
FXIIa mix inh: human factor XIIa inhibitors, primary screen, biochemical, pooled compound mixtures, fluorogenic substrate; inhibition, % at 5 µM; AID 684, 2007; Coagulation factor XII (Homo sapiens), P00748; purified FXIIa; 0.2% of 62,000 active;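 note: 0% = enzyme without compound and 100% = no enzyme blank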
D1 mod confirm: D1 receptor positive allosteric modulators, retest, confirmation, cell-based, HEK293 D1, CRE-luciferase, duplicate; dopamine EC30 potentiation; hits give high values; luminescence at 10 µM; 88% of 2,200 active; shares compounds with D1 allo mod;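 active = luminescence in either of two replicates above the same-plate mean plus 3 SD of the low-dose dopamine control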
D1 no dopamine: D1 receptor agonism without dopamine, confirmation, mechanism study for D1 allosteric modulator project, cell-based, HEK293 D1, CRE-luciferase, secondary assay 1; AID 646, 2007; luminescence at 10 µM; 0.8% of 1,900 active; luminescence, no dopamine; hits give high values; shares compounds with D1 allo mod; in the data active = luminescence above about 3900
Isoprot counter: alters isoproterenol CRE-luciferase response in HEK293 cells. shares compounds with D1 allo mod. HEK293 D1 CRE-luciferase, isoproterenol EC30 counter-screen; hits give high values. luminescence at 10 µM. 63% of 2,200 active;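 active = luminescence in either replicate above plate mean of wells with a partly effective reference agonist dose plus 3 SD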;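 note: isoproterenol raises cAMP through native beta-adrenoceptor Gs so signal bypasses D1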
* hit, by the source's call; nt = no result given. The sample as a whole holds a higher share of hits than the screen did. Cut-off read from the data, not from the text of the source, unless noted: active = inhibition above about 20% (passing the limit was not always enough); inactive = the rest.

SMILES	TNAP act DEA	FXIa inh mix	D1 allo mod	Calb biofilm kill	HePTP inhibitor	FXIIa mix inh	D1 mod confirm	D1 no dopamine	Isoprot counter
N#CCSc1ncnc2sc3c(c12)CCC3	0.9	5	4.9*	9	12	8	12888*	1696	2764
O=C1CC(c2ccsc2)c2cc3c(cc2N1)OCCO3 (stereo unspecified)	0.8	0	5.8*	-1	-7	7	14472*	1508	2832
O=C(Nc1nc2n(n1)C(c1ccccc1)C=C(c1ccccc1)N2)c1ccco1 (stereo unspecified)	1	6	2.9*	7	5	3	11140*	1520	3016*
COc1ccccc1CNC(=O)c1ccc(F)cc1	nt	nt	nt	nt	8	nt	nt	nt	nt
Cc1ccc2nc(N3CCC(C(=O)O)CC3)nc(-c3ccccc3)c2c1	1	8	6.5*	0	0	-1	10876*	1380	3708*
C=CCn1cc(C(=O)NCc2cccnc2)c(=O)c2cc(S(=O)(=O)N(CC)CC)ccc21	1	4	2.8*	5	-5	11	9940*	1684	3644*
Cc1ccc(OCC(=O)NNC(=O)c2ccc(Cl)cc2Cl)c(C)c1	nt	nt	nt	nt	-21	nt	nt	nt	nt
CCOC(=O)N1CCN(S(=O)(=O)c2cc(Br)cc3c2N(C(C)=O)C(C)C3)CC1 (stereo unspecified)	1	7	0.51	4	2	4	nt	nt	nt
CC1=C(C(=O)OC2CCCCC2)C(c2ccncc2)C2=C(CC(c3ccccc3)CC2=O)N1 (stereo unspecified)	nt	nt	nt	nt	3	nt	nt	nt	nt
Cc1cccc(C2CC(c3ccccc3)Nc3nc(N)nn32)c1 (stereo unspecified)	0.8	5	18*	13	19	11	16344*	1564	4316*
Clc1cccc(NCc2nnc(SCc3ccccc3)o2)c1	0.8	8	3.2*	4	4	6	7948*	nt	2644
COc1cc(C2C3C(=O)N(c4ccccc4C(F)(F)F)C(=O)C3ON2c2ccccc2)ccc1O (stereo unspecified)	nt	nt	nt	nt	-5	nt	nt	nt	nt
C=CCOc1c(CNc2ccc(S(N)(=O)=O)cc2)cccc1OC	nt	nt	nt	6	nt	nt	nt	nt	nt
Cc1ccc(/C=N/N2CCN(Cc3ccccc3Cl)CC2)s1	nt	nt	nt	nt	-11	nt	nt	nt	nt
C/C(Cl)=C\Cn1c(Nc2ccccc2)nc2c1c(=O)n(C)c(=O)n2C	0.9	3	14*	6	8	4	11964*	nt	3828*
COc1cccc(OCCOc2c(Cl)cc(/C=C3/SC(=S)NC3=O)cc2OC)c1	nt	nt	nt	nt	-5	nt	nt	nt	nt
COc1ccc(OC)c2sc(NC(=O)C3CC3)nc12	0.9	6	3.9*	2	0	-3	10100*	nt	2520
COC(=O)c1ccccc1NC(=O)COc1ccccc1	0.9	3	5.8*	-3	-10	2	14156*	1628	3284*
Cc1nc(C)c(/C(O)=C/c2nc3ccc([N+](=O)[O-])cc3oc2=O)s1	nt	nt	nt	nt	1	nt	nt	nt	nt
COc1ccc(-c2nnc3sc(-c4cccs4)nn23)cc1OC	0.9	-1	5*	-1	1	7	12160*	nt	3740*
O=C(Nc1cccnc1)c1ccccc1Oc1ccccc1	0.7	8	6.3*	6	7	15	15336*	1584	3360*
COc1cc2[nH]c(=O)n(CCCCCC(=O)NCCCN3CCCC3=O)c(=O)c2cc1OC	0.9	-1	-0.18	nt	3	5	nt	nt	nt
CCOc1ccc(S(=O)(=O)NCc2ccc(F)cc2)c2cccnc12	1	-1	10*	0	4	16	10944*	nt	2940*
CCOC(=O)c1sc(=S)n(CC)c1N	0.9	6	5.1*	-1	4	-2	10812*	1584	3764
Cc1cc2n(n1)C(c1ccsc1)Nc1ccccc1-2 (stereo unspecified)	0.8	2	14*	0	0	4	15520*	nt	3220*
SMILES	TNAP act DEA	FXIa inh mix	D1 allo mod	Calb biofilm kill	HePTP inhibitor	FXIIa mix inh	D1 mod confirm	D1 no dopamine	Isoprot counter
COC(=O)CN1C(=O)C(=Cc2cccc(OCc3ccccc3)c2)SC1=S	nt	nt	nt	nt	4	nt	nt	nt	nt
CCCCCn1c(N(C)Cc2ccccc2)nc2c1c(=O)[nH]c(=O)n2C	1	5	14*	6	-5	24	21892*	1452	9964*
COC(=O)c1cc(NC2c3ncccc3C(=O)N2Cc2ccccc2)cc(C(=O)OC)c1 (stereo unspecified)	1	0	19*	-4	0	9	20824*	1580	5104*
COc1ccccc1N(CC(=O)NC(C)c1ccccc1)S(=O)(=O)c1ccccc1 (stereo unspecified)	nt	nt	nt	nt	2	nt	nt	nt	nt
Cc1ccc(NC(=O)N(C2=NCC(C)S2)c2ccccc2)cc1 (stereo unspecified)	nt	nt	0.78	6	nt	nt	nt	nt	nt
COc1ccc(C2CC(c3ccc(Cl)cc3Cl)Nc3nc(N)nn32)cc1 (stereo unspecified)	0.9	6	3.1*	1	19	5	6116*	1680	2536
O=C(CNC(=O)/C(=C\c1ccccc1F)NC(=O)c1ccccc1)OCc1ccccc1	nt	nt	nt	nt	7	nt	nt	nt	nt
Nc1nc2n(n1)C(c1cccs1)CC(c1ccc(F)cc1)N2 (stereo unspecified)	0.9	nt	nt	7	5	nt	nt	nt	nt
Clc1ccc(/C=N\N2CCN(c3ccc(Cl)cc3)CC2)cc1	nt	nt	nt	nt	-8	nt	nt	nt	nt
CCOC(=O)N1CCN(Cc2nc(N)nc(Nc3ccc(Oc4ccccc4)cc3)n2)CC1	0.9	1	3.5*	8	4	4	12388*	1648	3732*
Cc1ccc(Cn2c(CN(C)Cc3ccccc3)nc3c2c(=O)n(C)c(=O)n3C)cc1	0.9	1	4.9*	3	4	22	8728*	1740	3552*
FC(F)(F)c1cc(-c2ccco2)nc(-n2nc(C(F)(F)F)cc2C2CC2)n1	0.9	6	5.3*	6	-2	11	5828	1672	3760*
CCCSc1nc2c(c(=O)n1CC)SC(C)C2 (stereo unspecified)	0.8	-1	4.7*	5	0	5	10748*	1604	3492*
O=C1C2C(C(=O)N1c1ccccc1Cl)C1C=CC2C12CC2 (stereo unspecified)	nt	nt	nt	nt	-10	nt	nt	nt	nt
Fc1ccc(-c2cn3ccccc3n2)cc1	nt	nt	nt	nt	8	nt	nt	nt	nt
COc1ccc(Nc2nc(N)nc(C(F)(F)F)n2)c(OC)c1	0.9	-3	4.2*	8	-1	15	11048*	1732	2984*
